This is an account of results in PubChem BioAssay (NCATS).

For test [1], the system named is HaCat. As to the kind of experiment: Cytotoxic Profiling of Annotated Libraries Using Quantitative High-Throughput Screening (AID 1296008). Also: nearly all actives have a fitted effect of over 60% in size. Conditions: Five cell lines viability, CellTiter-Glo ATP luminescence, 48-72 h; max response: hits give low values. A digest of the protocol:
(§1)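 Cytotoxicity was measured as CellTiter-Glo ATP luminescence, read after 10 min at room temperature. Compound treatment of the cells lasted 48 or 72 hr at 37 degrees Celsius in a qHTS format.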
A general note: In ATP-based viability assays light output follows the ATP content of the culture.

Test [2] concerns NIH3T3. The description is as above. Conditions: Five cell lines viability, CellTiter-Glo ATP luminescence, 48-72 h; max response: hits give low values. A digest of the protocol: as §1
Test [3] relates to MCC-13. As to the kind of experiment: qHTS assay to identify novel small-molecules to repurpose for Merkel cell carcinoma treatment (AID 1296009). Also: nearly all actives have a fitted effect of over 60% in size. Also: potency is read from the fitted curve at half-maximal effect. The settings on record: MCC and control cell lines, CellTiter-Glo viability, 72 h; series mostly up to 46 µM. A digest of the protocol:
(§2)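 72 hr, 37 degree celsius; NPC 8-pt / MIPE 11-pt dose response; compound pinned in DMSO; CellTiter-Glo, 10 min RT, luminescence; normalized to no-cell and DMSO controls.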
In general terms: qHTS replaces the single test concentration by a dilution series.

Test [4] has as its system MCC-26. Described as above. The settings on record: MCC and control cell lines, CellTiter-Glo viability, 72 h; series mostly up to 46 µM. The method, boiled down: as §2
For test [5], the system named is MKL-1. The description is as above. Conditions: MCC and control cell lines, CellTiter-Glo viability, 72 h; series mostly up to 46 µM. A digest of the protocol: as §2
The subject of test [6] is MKL-2. The description is as above. Conditions: MCC and control cell lines, CellTiter-Glo viability, 72 h; series mostly up to 46 µM. A digest of the protocol:
as §2

Test [7] deals with UISO. The test is described as above. Conditions: MCC and control cell lines, CellTiter-Glo viability, 72 h; series mostly up to 46 µM. A digest of the protocol:
as §2

In test [8] the test system is C33A. Description: Primary qHTS to identify gynecologic anti-cancer compounds using libraries of approved drugs and bioactive compounds (AID 1345084). Also: nearly all actives have a fitted effect of over 55% in size. The settings on record: Gynecologic cancer cell panel viability, ATPlite luminescence, 48 h; series mostly up to 57.5 µM. A digest of the protocol:
(§3)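 Measured: luminescence after ATPlite addition (15 min, RT). Exposure: 48 h, 37 C, 5% CO2.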

The subject of test [9] is CAOV3. Described as above. The settings on record: Gynecologic cancer cell panel viability, ATPlite luminescence, 48 h; series mostly up to 57.5 µM. The method, boiled down: as §3
Test [10] has as its system CASKI. Described as above. The settings on record: Gynecologic cancer cell panel viability, ATPlite luminescence, 48 h; series mostly up to 57.5 µM. The method, boiled down:
as §3

Test [11] has as its system Es-2. The test is described as above. Conditions: Gynecologic cancer cell panel viability, ATPlite luminescence, 48 h; series mostly up to 57.5 µM. The method, boiled down:
as §3

Test [12] relates to HeLa. The test is described as above. Conditions: Gynecologic cancer cell panel viability, ATPlite luminescence, 48 h; series mostly up to 57.5 µM. The method, boiled down:
as §3

Test [13] concerns Hek293T. Described as above. The settings on record: Gynecologic cancer cell panel viability, ATPlite luminescence, 48 h, control line for the selectivity index; series mostly up to 57.5 µM. A digest of the protocol:
as §3

For test [14], the system named is JEG-3. The test is described as above. The settings on record: Gynecologic cancer cell panel viability, ATPlite luminescence, 48 h; series mostly up to 57.5 µM. The method, boiled down: as §3
For test [15], the system named is OV90. Described as above. Conditions: Gynecologic cancer cell panel viability, ATPlite luminescence, 48 h; series mostly up to 57.5 µM. The method, boiled down: as §3
For test [16], the system named is WaGa. As to the kind of experiment: qHTS assay to identify novel small-molecules to repurpose for Merkel cell carcinoma treatment (AID 1296009). Also: nearly all actives have a fitted effect of over 60% in size. Also: potency is read from the fitted curve at half-maximal effect. The settings on record: MCC and control cell lines, CellTiter-Glo viability, 72 h; series mostly up to 46 µM. The method, boiled down:
as §2

Results filed as inconclusive are left out. Values without a mark were called inactive. Activity calls are given as the source filed them. Calls follow the shape of the dose curve; as a rule, active = well fitted curve in the direction sought with a large enough effect; inconclusive = small, poorly fitted or top-dose-only effect, or another doubt; inactive = no such curve, though single readings can be large; an effect the other way counts as inactive or inconclusive. *1 amine or outer side, *2 acyl side, *3 side chain or, on linkers, in order; H or OH if unused. Where a SMILES comes first, the peptide text is derived from it. Bridges are numbered along the chain shown (N, C = ends). [ ]: non-standard residue; d: D form. The star is where a group is joined. ξ: configuration not given here. X10 = NC1=NCCC(C(N[*:1])C(=O)[*:2])N1; ΔAla(3-NHCONH2) = NC(=O)NC=C(N)C(=O)O; ξβ3hOrn = NCCCC(N)CC(=O)*; Dap = NC[CH](N)C(=O)O
% is scaled to controls: 0 for no effect and ±100 for the full control effect.

With `CCC[C@H](N[C@@H](C)C(=O)N1[C@H](C(=O)O)C[C@@H]2CCCC[C@@H]21)C(=O)OCC`, the max response in test [1] is 1.07%; in test [2] it was -9.35%. For the same compound, the Potency result in [3], in test [4], in [5], in test [6], in [7] and in [8] was “inactive” in each case. For the same compound, the Potency entry in test [9], in test [10], in [11], in test [12], in test [13] and in [14] was “inactive” each time. The Potency entry in [15] is “inactive”.
With `CC(C)(C)C1CCC(CC2=C(O)c3ccccc3C(=O)C2=O)CC1` (stereo unspecified), the max response in test [1] was -2.75%; in test [2], -2.94%. The Potency result in test [3], in [4], in [5], in test [6], in test [16] and in test [8] was “inactive” throughout. The Potency entry in test [9], in test [10], in test [11], in test [12], in [13] and in test [14] was “inactive” throughout.
For `N#Cc1cc(NC(=O)C(=O)O)c(Cl)c(NC(=O)C(=O)O)c1`, the max response in test [1] is -3.53%; in [2], -0.466%. For the same compound, the Potency entry in test [3], in test [4], in test [5], in [6], in [7] and in test [16] was “inactive” throughout. Moreover, the Potency result in test [8], in test [9], in [10], in test [11], in [12] and in test [13] was “inactive” in each case. Further, the Potency result in [14] and in [15] was “inactive” each time.
In the case of `O=[N+]([O-])c1cncn1CCN1CCOCC1`, the values for the max response in test [1] and in test [2] were -14.4% and 2.27%, respectively. The Potency result in [3], in test [4], in test [5], in [6], in [7] and in test [16] was “inactive” in each case. The Potency result in test [8], in [10], in test [11], in [12], in test [13] and in test [14] was “inactive” throughout. Also, the Potency result in test [15] was “inactive”.
As for `Fc1ccc(C(c2ccc(F)cc2)N2CCNCC2)cc1`, the max response is -17.9% in [1] and -2.81% in [2]. For the same compound, the Potency entry in test [3], in [4], in test [5], in test [6], in test [7] and in test [16] was “inactive” throughout. Besides, the Potency result in test [8], in test [9], in [10], in [11], in [12] and in test [13] was “inactive” in each case. Also, the Potency entry in test [14] and in test [15] was “inactive” each time.
On to `C[C@H]1C[C@H](O)c2ccsc2S1(=O)=O`, for which the values for the max response in [1] and in test [2] were 2.62% and 1.66%, respectively. The Potency result in test [3], in test [4], in [5], in test [6], in [7] and in test [16] was “inactive” in each case. Further, the Potency entry in test [8], in test [9], in test [10], in test [11], in test [12] and in [13] was “inactive” each time. For the same compound, the Potency result in test [14] and in test [15] was “inactive” each time.
`COc1ccc(OC(=O)N(CC(=O)O)Cc2ccc(OCCc3nc(-c4ccccc4)oc3C)cc2)cc1`: the max response in [1] was -6.17%; in test [2], 0.554%. For the same compound, the Potency result in test [3], in test [4], in [5], in test [6], in test [7] and in test [16] was “inactive” throughout. Further, the Potency result in test [8], in [10], in [11], in test [12], in [13] and in test [14] was “inactive” each time. The Potency entry in [15] is “inactive”.
`CCc1cccc2c(CCO)c[nH]c12`: the max response in [1] is 2.18%; in test [2], 1.36%. Moreover, the Potency entry in [3], in test [4], in test [5], in [6], in [7] and in [16] was “inactive” in each case. Besides, the Potency entry in [8], in [9], in [10], in test [11], in [12] and in test [13] was “inactive” each time. Moreover, the Potency entry in test [14] and in test [15] was “inactive” each time.
As for `Cc1ccc(Cl)c(OCC(O)CNC(C)(C)C)c1` (stereo unspecified), the max response in test [1] was 2.84%; in [2], 1.79%. Further, the Potency entry in [3], in test [4], in [5], in [6], in [7] and in test [16] was “inactive” in each case. In addition, the Potency result in [8], in test [9], in [10], in test [11], in [12] and in [14] was “inactive” each time. Also, the Potency entry in [15] is “inactive”.
As to `NCCCC(N)CC(=O)NCC1NC(=O)C(CO)NC(=O)C(N)CNC(=O)C(C2CCN=C(N)N2)NC(=O)C(=CNC(N)=O)NC1=O` (stereo not drawn) (H-[Dap]S[Dap](ξβ3hOrn)[ΔAla(3-NHCONH2)][X10]; lactam 1-C; configuration not given here), the max response is -10.9% in test [1] and -5.75% in test [2]. Besides, the activity change, negative = cytotoxicity in [3] is 7.39% [at 0.597 µM]; in [4] it was 12.9% [at 0.597 µM]; in test [5], 3.4% [at 0.597 µM]; in test [6], 1.36% [at 0.597 µM]; in [7], 24.3% [at 0.597 µM]; in test [16], 13.5% [at 0.597 µM]. The activity change, negative = cytotoxicity was 15.1% [at 0.462 µM] in test [8]; 10.4% [at 0.462 µM] in test [9]; 9.08% [at 0.462 µM] in test [10]; -0.941% [at 0.462 µM] in test [11]; -1.14% [at 0.462 µM] in test [12]; -1.45% [at 0.462 µM] in test [13]. Also, the results for the activity change, negative = cytotoxicity in [14] and in test [15] were 1.16% [at 0.462 µM] and -2.62% [at 0.462 µM], respectively.
On to `[O-][n+]1cccc(/C(Cl)=N/OC[C@@H](O)CN2CCCCC2)c1`, for which the max response in test [1] was 2.38%; in test [2], 0.672%. For the same compound, the Potency entry in test [3], in test [4], in test [5], in test [6], in test [7] and in test [16] was “inactive” each time. The Potency entry in [8], in [9], in test [10], in [11], in [12] and in test [13] was “inactive” in each case. Besides, the Potency result in test [14] and in test [15] was “inactive” each time.
Regarding `O=C(CCCl)NCCc1ccccc1`, the values for the max response in test [1] and in [2] were 0.301% and -1.58%, respectively. The Potency result in [3], in test [4], in test [5], in [6], in [7] and in [16] was “inactive” in each case. Further, the Potency result in test [8], in [9], in test [10], in test [11], in test [12] and in test [13] was “inactive” in each case. In addition, the Potency result in test [14] and in test [15] was “inactive” in each case.
Consider `Oc1cccc2[nH]ccc12`, for which the values for the max response in test [1] and in test [2] were -5.11% and -6.12%, respectively. Moreover, the Potency result in test [3], in [4], in test [5], in test [6], in [8] and in test [9] was “inactive” each time. The Potency result in test [10], in [11], in [12], in [13], in test [14] and in test [15] was “inactive” throughout. Also, in [7], the Potency is 26.6 µM (active).
